# Compounds with a hit are over-represented: about 0.9% of the library has one in this group of screens.
# RXFP1 agonist – RXFP1 (human) receptor agonism | Q9HBX9 | HEK293T-RXFP1 cAMP TR-FRET, 30 min; response scale: percent of porcine relaxin response, buffer zero | Potency, µM (titrated, usually from 57.5 µM), for inactives: top-dose activation, most hits filed as activators | 0.3% of 370,000 active | AID 2676; active = well fitted activation curve with a large enough effect; inconclusive = small, poorly fitted or top-dose-only effect; also: potency is read from the fitted curve at half-maximal effect; % is scaled to controls: 0 for no effect and ±100 for the full control effect; nearly all actives have a fitted effect of over 60% in size
# Target sequence (Q9HBX9 whole entry, looked up): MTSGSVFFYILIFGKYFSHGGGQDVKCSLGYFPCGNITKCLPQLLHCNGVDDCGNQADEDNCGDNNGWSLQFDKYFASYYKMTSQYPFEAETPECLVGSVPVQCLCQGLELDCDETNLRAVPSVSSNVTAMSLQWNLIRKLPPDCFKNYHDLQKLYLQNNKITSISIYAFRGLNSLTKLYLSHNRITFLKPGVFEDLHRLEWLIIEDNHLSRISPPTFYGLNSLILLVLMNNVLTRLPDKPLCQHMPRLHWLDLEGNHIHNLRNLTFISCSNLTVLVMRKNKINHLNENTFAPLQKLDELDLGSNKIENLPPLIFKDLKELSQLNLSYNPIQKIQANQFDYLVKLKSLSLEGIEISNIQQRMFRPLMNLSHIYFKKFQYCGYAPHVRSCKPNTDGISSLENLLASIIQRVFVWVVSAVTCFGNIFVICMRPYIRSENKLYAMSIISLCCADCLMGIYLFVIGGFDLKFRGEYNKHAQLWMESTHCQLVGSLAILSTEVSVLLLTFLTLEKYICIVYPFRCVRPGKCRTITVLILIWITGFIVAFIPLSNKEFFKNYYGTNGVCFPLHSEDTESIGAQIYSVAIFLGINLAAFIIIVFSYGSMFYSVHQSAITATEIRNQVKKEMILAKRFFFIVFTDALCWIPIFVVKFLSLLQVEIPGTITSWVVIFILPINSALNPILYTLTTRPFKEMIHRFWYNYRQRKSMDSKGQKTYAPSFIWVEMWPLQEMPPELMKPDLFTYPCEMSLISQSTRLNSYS
#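 HEK293T cells stably expressing RXFP1 were pretreated with the PDE4 inhibitor Ro 20174, exposed to compounds for 30 min at 37C, lysed, and cAMP was read by TR-FRET. Data normalized to buffer (basal) and 29 nM porcine relaxin (100%).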
# gsp ag – activates gsp, the McCune-Albright syndrome mutation | 0.13% of 340,000 active | AID 624287 | Potency, µM (series often up to 76.9 µM), without a hit: at the top dose activation (cAMP increase), actives largely listed as activators | gsp mutant cells, cAMP HTRF, 30 min; active = well fitted activation curve with a large enough effect; inconclusive = small, poorly fitted or top-dose-only effect, or another doubt; inactive = no such curve, though single readings can be large or run the other way; cell line not stated here;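 also: phosphodiesterase inhibitor Ro 20-1724 added with compounds to block cAMP breakdown; potency is read from the fitted curve at half-maximal effect; nearly all actives have a fitted effect of over 60% in size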
#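 Cells stably selected in G418 were plated at 2000/well, grown 16-24 hr, then given compounds in DMSO with the PDE inhibitor […] (300 uM solution added) for 30 min at 37C; cAMP was read by HTRF.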
# gsp antagonist – antagonizes gsp, the McCune-Albright syndrome mutation; 0.4% of 340,000 active; gsp-mutant cells, cAMP HTRF, 30 min; Potency, µM (series often up to 76.9 µM), for the others: top-dose activity change, negative = inhibition, hits mostly inhibitors; calls by dose curve; cell line not stated here;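 also: intracellular cAMP measured with PDE inhibitor Ro 20-1724 present during compound exposure; potency is read from the fitted curve at half-maximal effect; % is scaled to controls: 0 for no effect and ±100 for the full control effect; nearly all actives have a fitted effect of over 65% in size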
#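 HTRF cAMP read-out (cAMP-d2 plus anti-cAMP antibody-K in lysis buffer, 30 min RT). Before lysis, cells are exposed to compounds with […] for 30 min at 37C in DPBS containing Ca/Mg, BSA and Tween 20.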
# RXFP1 antag – antagonists of human relaxin receptor RXFP1. activity change, negative = inhibition, % at 57.5 µM. AID 1259400. Q9HBX9. 0.59% of 350,000 active. HEK293-RXFP1, relaxin-stimulated cAMP HTRF, 30 min; hits give low values;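 active = activity change of -60% or lower, but not beyond a set lower limit; inconclusive = change between -60% and -40%, or beyond the set limit; inactive = change above -40%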; also: % is scaled to controls: 0 for no effect and ±100 for the full control effect
# The depositor's hits bear a star; ? = inconclusive; / = no result given; [ ] = dose if it differs, or a comment.
SMILES,RXFP1 agonist,gsp ag,gsp antagonist,RXFP1 antag
COc1ccc2[nH]c(S(=O)Cc3ncc(C)c(OC)c3C)nc2n1 (centres undefined),/,/,/,-27.7
Cc1ccc(C)c(CSc2cn(CC(=O)N3CCCC3)c3ccccc23)c1,17.9%,/,/,-74.1*
Cc1oc2cc(Br)c(O)c(Br)c2c1-c1ccccc1,0.0%,8.7%[15.4 µM],-12.6%,-100.6*
COc1cc(CN2CCc3nc(N4CCN(c5ccccn5)CC4)ncc3C2)cc(OC)c1OC,5.3%,/,/,-78.6*
CCN1CCN(c2cc(N3CCN(C(=O)c4ccco4)CC3)c3c4c(onc24)-c2ccccc2C3=O)CC1,-2.3%,-10.7%[15.4 µM],?,-25.3
CCOC(=O)c1cnc2ccc(OC)cc2c1NCc1ccccc1,0.5%,?,-28.4%,/
COC(CNC(=O)c1cnn2c(C)c(Cc3ccccc3)c(C)nc12)OC,-0.2%,-8.1%[15.4 µM],-8.8%,5.3
N#Cc1ccccc1NC(=O)CN1CCN(Cc2ccccc2)CC1,0.1%,-0.5%[15.4 µM],35.5µM*,-5.8
Cc1ccccc1CCNC(=O)c1ccc2c(c1)c(C)c(C)n2Cc1ccccc1,1.3%,/,/,1.5
CC(=O)N1N=C(c2ccccc2)CC1c1ccc(F)cc1 (centres undefined),1.3%,?,-1.1%,8.5
COc1ccc(C(=O)Nc2ccc(Nc3ccccc3)cc2)cc1[N+](=O)[O-],-0.9%,-10.6%,28.2µM*,3.2
O=C(c1cc(COc2cccc3cnccc23)on1)N1CCCC(CCCO)C1 (centres undefined),0.2%,10.9%,35.5µM*,-13.7
O=C(CCCn1c(=O)c2cccn2c2cccnc21)NCc1ccccc1Br,8.5%,/,/,2.5
Cc1ccc(-n2ncc3c(NCCc4ccccc4)ncnc32)cc1Cl,3.3%,/,/,-21.5
C=CCOc1cccc(C2/C(=C(\O)c3ccc4c(c3)OCCO4)C(=O)C(=O)N2CCN2CCOCC2)c1 (centres undefined),25.1µM*,?,17.3%,55.8
Cc1ccc(N2CCN(C(=O)c3cnc(N4CCCCC4)c4ccccc34)CC2)c(C)c1,2.4%,/,/,-69.9*
O=C(OCC(=O)c1ccc[nH]1)c1ccc(Cl)c(Cl)c1,/,12.2%,8.6%,-87.1*
CC(C)CC(=O)NC(=S)Nc1ccccc1F,0.8%,-18.5%,11.3%,-11.4
CC(=O)O[C@]1(C(C)=O)CC[C@H]2[C@@H]3C=C(Cl)C4=CC(=O)CC[C@]4(C)[C@H]3CC[C@@]21C,0.2%,/,-20.1%,-83.4*
CC(=O)N1N=C(c2ccc(C)o2)CC1c1cccc(F)c1 (centres undefined),-1.3%,?,-3.7%,-60.8*
O=C(Nc1cccc(Cl)c1)c1ccccc1,2.3%,5.8%,2.7%,/
O=C(O)C1CCC(Cn2c(SCc3cc(=O)n4cc(Br)ccc4n3)nc3ccsc3c2=O)CC1 (centres undefined),8.91µM*,20.8%[15.4 µM],/,-3.5
O=C(Nc1ccc(C(=O)N2CCCC2)cc1)c1ccccc1F,0.1%,13.8%,-2.9%,-3.6
CCOC(=O)c1c(NC(=S)Nc2ccc(Cl)cc2)sc(C)c1C,1.9%,-6.6%,-9.6%,-0.6
COc1cccc(NC(=O)CN(C)C(=O)c2cc(-c3ccco3)nc3ccccc23)c1,2.3%,10.8%[15.4 µM],-12.3%,-32.5
SMILES,RXFP1 agonist,gsp ag,gsp antagonist,RXFP1 antag
Cc1ccc(C(C)C)c(OCC(=O)NCC2(N3CCOCC3)CCCCC2)c1,3.5%,/,/,-110.8*
CCOc1ncccc1C(=O)OCC(=O)N1CCN(S(=O)(=O)c2ccc(Cl)cc2)CC1,2.3%,7.94µM*,-23.7%,-10.7
NC(=O)c1ccc(NC(=O)CN2CCN(S(=O)(=O)c3ccc4c(c3)OCCO4)CC2)cc1,-2.2%,20.7%,50.1µM*,-6.8
C=CCNc1ncnc2c1ncn2C1OC(CO)C(O)C1O (centres undefined),25.1µM*,25.0%,4.5%,0.3
Cc1ccc(CCNC(=O)c2ccc3c(=O)n(-c4ccc(C)cc4)c(=O)[nH]c3c2)cc1,20.9%,/,/,-1.0
O=C(CSc1ccc2nnc(-c3ccc(F)cc3)n2n1)N1CCOCC1,/,20µM*,4.6%,/
CCOc1ccc(Oc2ccc(Cl)cc2NC(=O)C2=COCCO2)cc1,-0.4%,0.3%,-6.7%,-5.6
Cc1ccc(OCC(=O)Nc2nnc(SCc3cc(=O)n4cc(C)ccc4n3)s2)cc1,6.2%,/,/,13.9
Cc1ccc(C(C2C(=O)CC(C)(C)CC2=O)C2C(=O)CC(C)(C)CC2=O)s1,-2.1%,-28.6%,-12.8%,-67.6*
C#CC(c1ccccc1)(c1ccccc1)n1ccnc1,/,-7.5%,/,10.3
CCc1nnc(NC(=O)CSc2nc3c([nH]c4ccccc43)c(=O)n2-c2ccc(C)cc2)s1,4.1%,/,/,/
O=C1C(Cl)=C(NC(=O)c2ccccc2)C(=O)C(Cl)=C1NC(=O)c1ccccc1,-4.1%,6.4%[15.4 µM],?,-105.0*
COc1cc(CNC(=O)c2ccc(NC(=O)N3CCCCc4ccccc43)cc2)cc(OC)c1OC,-0.7%,/,/,/
CC(C)c1ccc2c(c1)C(N1CCNCC1)Cc1ccc(F)cc1S2 (centres undefined),/,-1.9%,15.7%,-71.7*
CCOc1ccc(OCC)c(Nc2nc3ccc(C(=O)c4ccccc4)cc3n3cnnc23)c1,-0.3%,/,/,-8.4
O=C(O)c1ccc(Cn2c(SCc3cc(=O)n4cc(Br)ccc4n3)nc3ccsc3c2=O)cc1,15.8µM*,/,/,/
CCOCCCN(C)C1CCN(C(=O)c2oc3ccccc3c2NC(=O)c2cccc([N+](=O)[O-])c2)CC1,-0.1%,-0.7%,-2.1%,-65.7*
COc1ccc(OCC(=O)NNc2c3ccccc3nc3ccccc23)cc1,-1.3%,-9.6%,31.6µM*,-37.5
Nc1nonc1-n1nnc(C(=O)N/N=C/c2cccnc2)c1CSc1ccccc1,-0.2%,-81.0%,-22.4%,-6.1
CCCCOc1ccc(C(=O)NCC(c2ccc(Cl)cc2)N2CCOCC2)cc1 (centres undefined),0.4%,/,/,-9.1
CCOc1ccc(/C=C/c2nc(C#N)c(NC(C)CC)o2)cc1 (centres undefined),13.0%,/,/,6.0
O=C1c2ccccc2NC(c2ccc(Br)s2)N1O (centres undefined),/,15.8µM*,-1.7%,-1.2
COc1ccc2c(c1)CCc1c(C(=O)N3CCCc4ccccc43)noc1-2,-1.0%,-5.3%,39.8µM*,-20.2
O=C(CS(=O)(=O)c1nc(-c2ccc(Cl)cc2)cn1-c1ccccc1)Nc1ccc(F)cc1F,-3.1%,/,/,-63.9*
C=C1CC(Cn2cc(Br)c(=O)[nH]c2=O)(c2ccc(-c3ccccc3)cc2)OC1=O (centres undefined),/,13.4%,6.8%,-89.7*
COc1cc(O)c(C(=O)c2ccccc2)cc1S(=O)(=O)O,/,/,/,-8.5
COC(c1ccccc1)(c1ccccc1)[C@H](Oc1nc(C)cc(C)n1)C(=O)O,/,/,/,-16.3
COc1ccc(C(=O)Nc2nc3n(n2)C(c2ccc(Cl)cc2)C=C(c2ccccc2)N3)cc1OC (centres undefined),20µM*,/,/,-9.8
Cc1ccc(C)c(CSc2cn(CC(=O)N3CCCCCC3)c3ccccc23)c1,-1.5%,/,/,-5.2
CCn1c(C)c(C)c2cc(C(=O)NCCc3cc(OC)c(OC)c(OC)c3)ccc21,-0.1%,/,/,-19.0

# Screens: PubChem, National Center for Advancing Translational Sciences (NCATS)
